Experimental data published in PubChem BioAssay (NCI).
About 83,000 compounds went through this panel and 20% of them were active in at least one assay; those are over-represented in the sample as a whole.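 Treatment: one concentration, 48 hours, 96-well format. Scoring: percent growth, with anything below 10 considered active.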 Active and inactive are the calls of the source.

Columns and labels:
Assay in all cases: NCI-60 one-dose screen, 48 h (100 = growth as untreated, 0 = no growth, -100 = all killed)
HCT-15 colon = details: 10 µM
HT29 colon = details: 10 µM
SNB-75 CNS = details: 10 µM
SNB-19 CNS = details: 10 µM
U251 CNS = details: 10 µM
PC-3 prostate = details: 10 µM
SK-MEL-5 melanoma = details: 10 µM
UACC-62 melanoma = details: 10 µM unless noted
LOX IMVI melanoma = details: 10 µM
SK-MEL-28 melanoma = details: 10 µM

Measured: growth

CC(=O)c1c[nH]c2ccccc12
inactive: HCT-15 colon 101% | HT29 colon 118% | SNB-75 CNS 88.1% | SNB-19 CNS 105% | U251 CNS 95.7% | PC-3 prostate 86.1% | SK-MEL-5 melanoma 103% | UACC-62 melanoma 97.5% | LOX IMVI melanoma 102% | SK-MEL-28 melanoma 103%

CCOC(=O)C(CCC(C)C)C(=O)OCC
inactive: HCT-15 colon 104% | HT29 colon 94.4% | SNB-75 CNS 94.6% | SNB-19 CNS 109% | U251 CNS 101% | PC-3 prostate 107% | SK-MEL-5 melanoma 102% | UACC-62 melanoma 101% | LOX IMVI melanoma 115% | SK-MEL-28 melanoma 107%

O=C1N(C[P+](c2ccccc2)(c2ccccc2)c2ccccc2)CCCN1C[P+](c1ccccc1)(c1ccccc1)c1ccccc1
inactive: HCT-15 colon 110% | HT29 colon 102% | SNB-75 CNS 88.4% | SNB-19 CNS 98.3% | U251 CNS 95.2% | PC-3 prostate 92.5% | SK-MEL-5 melanoma 106% | UACC-62 melanoma 94.7% | LOX IMVI melanoma 108% | SK-MEL-28 melanoma 102%

CC(=O)c1ccc(C(C)(C)C)cc1
inactive: HCT-15 colon 101% | HT29 colon 96.7% | SNB-75 CNS 97.7% | SNB-19 CNS 95.6% | U251 CNS 99.6% | PC-3 prostate 91.2% | SK-MEL-5 melanoma 101% | UACC-62 melanoma 91.1% | LOX IMVI melanoma 98.5% | SK-MEL-28 melanoma 120%

S=C(Nc1ccccc1)N1CCCCC1
inactive: HCT-15 colon 105% | HT29 colon 102% | SNB-75 CNS 99.5% | SNB-19 CNS 111% | U251 CNS 96.2% | PC-3 prostate 96.4% | SK-MEL-5 melanoma 97% | UACC-62 melanoma 90.5% | LOX IMVI melanoma 96.6% | SK-MEL-28 melanoma 103%

CC(=O)OC1CC2C(C)(C)OC3CC(=O)OCC32C2CCC3(C)C(=CCC3c3ccoc3)C12C (stereo not given)
inactive: HCT-15 colon 108% | HT29 colon 102% | SNB-75 CNS 97% | SNB-19 CNS 101% | U251 CNS 107% | PC-3 prostate 105% | SK-MEL-5 melanoma 92.5% | UACC-62 melanoma 72.1% | LOX IMVI melanoma 98.4% | SK-MEL-28 melanoma 86.9%

CC1(C)N=C(N)N=C(N)N1c1ccc(Cl)cc1
inactive: HCT-15 colon 73.6% | HT29 colon 29.8% | SNB-75 CNS 75.8% | SNB-19 CNS 58% | U251 CNS 31.5% | PC-3 prostate 33.1% | SK-MEL-5 melanoma 31.7% | UACC-62 melanoma 41.4% | LOX IMVI melanoma 24.6% | SK-MEL-28 melanoma 90.4%

Oc1ccccc1-c1nnco1
inactive: HCT-15 colon 100% | HT29 colon 97.5% | SNB-75 CNS 45.5% | SNB-19 CNS 93.2% | U251 CNS 82.9% | PC-3 prostate 91.8% | SK-MEL-5 melanoma 102% | UACC-62 melanoma 89.9% | LOX IMVI melanoma 87.7% | SK-MEL-28 melanoma 101%

COc1cc(C(=O)NC(=S)Nc2ccc3ccccc3c2)cc(OC)c1OC
inactive: HCT-15 colon 87.4% | HT29 colon 100% | SNB-75 CNS 92% | SNB-19 CNS 107% | U251 CNS 102% | PC-3 prostate 82.4% | SK-MEL-5 melanoma 55.5% | UACC-62 melanoma 36.5% | LOX IMVI melanoma 91% | SK-MEL-28 melanoma 98.1%

O=C(O)c1cccc([N+](=O)[O-])c1
inactive: HCT-15 colon 108% | HT29 colon 111% | SNB-75 CNS 94.3% | SNB-19 CNS 106% | U251 CNS 95.7% | PC-3 prostate 93.1% | SK-MEL-5 melanoma 107% | UACC-62 melanoma 101% | LOX IMVI melanoma 99.2% | SK-MEL-28 melanoma 112%

COC(=O)c1ccccc1N(C)C
inactive: HCT-15 colon 103% | HT29 colon 94.8% | SNB-75 CNS 93.3% | SNB-19 CNS 98.8% | U251 CNS 112% | PC-3 prostate 100% | SK-MEL-5 melanoma 101% | UACC-62 melanoma 105% | LOX IMVI melanoma 94.5% | SK-MEL-28 melanoma 103%

COCCOC(=O)c1ccc(C(C)C)cc1
inactive: HCT-15 colon 99.5% | HT29 colon 91.9% | SNB-75 CNS 86.9% | SNB-19 CNS 106% | U251 CNS 98.8% | PC-3 prostate 82.9% | SK-MEL-5 melanoma 103% | UACC-62 melanoma 99.4% | LOX IMVI melanoma 95.7% | SK-MEL-28 melanoma 110%

CC1=NN(c2ccccc2)C(=O)/C1=C\N1CC(=O)NC1=S
inactive: HCT-15 colon 107% | HT29 colon 103% | SNB-75 CNS 91.2% | SNB-19 CNS 101% | U251 CNS 98.3% | PC-3 prostate 93.6% | SK-MEL-5 melanoma 101% | UACC-62 melanoma 97.1% | LOX IMVI melanoma 98.4% | SK-MEL-28 melanoma 112%

CCOc1ccccc1/C=N/Nc1nc2ccccc2o1
inactive: HCT-15 colon 76.3% | HT29 colon 110% | SNB-75 CNS 83.9% | SNB-19 CNS 100% | U251 CNS 105% | PC-3 prostate 85.8% | SK-MEL-5 melanoma 97.7% | UACC-62 melanoma 82.6% | LOX IMVI melanoma 94.1% | SK-MEL-28 melanoma 100%

Nc1ccccc1C(=O)Nc1ccc(Cl)cc1Cl
inactive: HCT-15 colon 101% | HT29 colon 93.2% | SNB-75 CNS 67.7% | SNB-19 CNS 96.1% | U251 CNS 102% | PC-3 prostate 78.8% | SK-MEL-5 melanoma 107% | UACC-62 melanoma 88.7% | LOX IMVI melanoma 87.9% | SK-MEL-28 melanoma 100%

COc1cccc(/C=N/NC(=S)NC2CC3CCC2C3)c1O (stereo not given)
inactive: HCT-15 colon 26.8% | HT29 colon 93.6% | SNB-19 CNS 72.4% | U251 CNS 42.2% | PC-3 prostate 64.8% | SK-MEL-5 melanoma 67.8% | UACC-62 melanoma 67.7% | LOX IMVI melanoma 44.2% | SK-MEL-28 melanoma 67.6%
active: SNB-75 CNS 5.33%

c1ccc(Sc2ccccc2)cc1
inactive: HCT-15 colon 99.4% | HT29 colon 102% | SNB-75 CNS 99.7% | SNB-19 CNS 98.2% | U251 CNS 94.5% | PC-3 prostate 95.9% | SK-MEL-5 melanoma 104% | UACC-62 melanoma 101% | LOX IMVI melanoma 104% | SK-MEL-28 melanoma 107%

O=C(O)C(O)c1ccccc1 (stereo not given)
inactive: HCT-15 colon 113% | HT29 colon 115% | SNB-75 CNS 94.8% | SNB-19 CNS 108% | U251 CNS 103% | PC-3 prostate 97.3% | SK-MEL-5 melanoma 101% | UACC-62 melanoma 107% | LOX IMVI melanoma 94.2% | SK-MEL-28 melanoma 107%

COC(=O)c1ccc(NC(=O)CCl)cc1
active: LOX IMVI melanoma -19.8%
inactive: HCT-15 colon 61.7% | HT29 colon 76.3% | SNB-75 CNS 83% | SNB-19 CNS 92.7% | U251 CNS 26.2% | PC-3 prostate 78.2% | SK-MEL-5 melanoma 80.6% | UACC-62 melanoma 72.2% | SK-MEL-28 melanoma 101%

O=C(O)CCCC(=O)O
inactive: HCT-15 colon 101% | HT29 colon 106% | SNB-75 CNS 85.7% | SNB-19 CNS 99.4% | U251 CNS 94.3% | PC-3 prostate 95.1% | SK-MEL-5 melanoma 102% | UACC-62 melanoma 105% | LOX IMVI melanoma 95.3% | SK-MEL-28 melanoma 102%

Cc1ccccc1C1N=C2Oc3ccccc3C=C2C(=O)N1 (stereo not given)
inactive: HCT-15 colon 36.8% | HT29 colon 49.7% | SNB-75 CNS 21% | SNB-19 CNS 61.3% | U251 CNS 63.8% | PC-3 prostate 16.3% | SK-MEL-5 melanoma 30.7% | UACC-62 melanoma 35.1% | LOX IMVI melanoma 57.3% | SK-MEL-28 melanoma 41.5%

O=C(O)C(Cc1ccccc1)C(=O)O
inactive: HCT-15 colon 103% | HT29 colon 123% | SNB-75 CNS 95.9% | SNB-19 CNS 106% | U251 CNS 108% | PC-3 prostate 94% | SK-MEL-5 melanoma 89.6% | UACC-62 melanoma 101% | LOX IMVI melanoma 100% | SK-MEL-28 melanoma 113%

CC1CC(O)CC(C)(C)C1 (stereo not given)
inactive: HCT-15 colon 100% | HT29 colon 99.9% | SNB-75 CNS 94% | SNB-19 CNS 104% | U251 CNS 101% | PC-3 prostate 94.8% | SK-MEL-5 melanoma 104% | UACC-62 melanoma 92.4% | LOX IMVI melanoma 102% | SK-MEL-28 melanoma 112%

C=C[Si](OC(C)=O)(OC(C)=O)OC(C)=O
inactive: HCT-15 colon 103% | HT29 colon 101% | SNB-75 CNS 95.5% | SNB-19 CNS 109% | U251 CNS 100% | PC-3 prostate 91.6% | SK-MEL-5 melanoma 104% | UACC-62 melanoma 116% | LOX IMVI melanoma 98.4% | SK-MEL-28 melanoma 104%

OCCN1CCOCC1
inactive: HCT-15 colon 96.3% | HT29 colon 110% | SNB-75 CNS 90.4% | SNB-19 CNS 102% | U251 CNS 108% | PC-3 prostate 109% | SK-MEL-5 melanoma 103% | UACC-62 melanoma 103% | LOX IMVI melanoma 105% | SK-MEL-28 melanoma 105%

O=C(CCNNC(=O)c1ccncc1)NCc1ccccc1
inactive: HCT-15 colon 81.8% | HT29 colon 105% | SNB-75 CNS 89.4% | SNB-19 CNS 98.1% | U251 CNS 85.4% | PC-3 prostate 87.4% | SK-MEL-5 melanoma 89% | UACC-62 melanoma 88% | LOX IMVI melanoma 86.8% | SK-MEL-28 melanoma 103%

COc1cc2c(cc1OC)[C@H](C(=O)O)[C@@H](c1ccc(OC(C)C)c(OC)c1)N(C)C2=O
inactive: HCT-15 colon 101% | HT29 colon 105% | SNB-75 CNS 90.4% | SNB-19 CNS 94.8% | U251 CNS 97.3% | PC-3 prostate 90% | SK-MEL-5 melanoma 102% | UACC-62 melanoma 89.6% | LOX IMVI melanoma 94.7% | SK-MEL-28 melanoma 116%

C=CCOC(=O)C(=O)OCC=C
inactive: HCT-15 colon 100% | HT29 colon 101% | SNB-75 CNS 102% | SNB-19 CNS 94.7% | U251 CNS 106% | PC-3 prostate 97% | SK-MEL-5 melanoma 98.8% | UACC-62 melanoma 102% | LOX IMVI melanoma 111% | SK-MEL-28 melanoma 113%

CC(C)OC(C(=O)O)c1ccccc1 (stereo not given)
inactive: HCT-15 colon 97.8% | HT29 colon 109% | SNB-75 CNS 78.2% | SNB-19 CNS 99.5% | U251 CNS 111% | PC-3 prostate 82.9% | SK-MEL-5 melanoma 105% | UACC-62 melanoma 97.1% | LOX IMVI melanoma 88.5% | SK-MEL-28 melanoma 102%

O=C(/C=C\c1ccc(O)cc1)c1ccccc1
inactive: HCT-15 colon 88.5% | HT29 colon 86.8% | SNB-75 CNS 81.4% | SNB-19 CNS 104% | U251 CNS 80.7% | PC-3 prostate 90.6% | SK-MEL-5 melanoma 97.3% | UACC-62 melanoma 94.8% | LOX IMVI melanoma 94.4% | SK-MEL-28 melanoma 103%

NC(C(=O)O)C(O)c1ccco1 (stereo not given)
inactive: HCT-15 colon 99.1% | HT29 colon 120% | SNB-75 CNS 106% | SNB-19 CNS 114% | U251 CNS 102% | PC-3 prostate 96% | SK-MEL-5 melanoma 104% | UACC-62 melanoma 113% | LOX IMVI melanoma 103% | SK-MEL-28 melanoma 107%
